Results taken from the supplement of paper PMC6555819.

Experiments:
Experiment in all cases: PBM binding z-score (relative to random genomic background probes); higher = stronger binding; sequences stand for … in GC…GCGATTGACAGCGTAGAATGAAGG
[1] = tested on: FXR:RXRa (NR concentration 270 nM, RXRa partner concentration 90 nM)
Outline: (§1)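 Custom Agilent 4×180K protein-binding microarrays carried double-stranded probes, each with a 34-nt variable region. These regions held direct-repeat seeds, single-nucleotide variants, half-site ablations and random human genomic background sequences. Ligand-free nuclear receptor dimers were incubated on the arrays for 1 h, antibodies against each partner (one per run) detected binding, and scanned fluorescence was regression-normalized. Binding z-scores take the random background probes as reference.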

[2] = tested on: LXRa:RXRa (NR concentration 270 nM, RXRa partner concentration 90 nM)
Outline: as §1

[3] = tested on: LXRa homodimer (NR concentration 270 nM)
Outline: as §1

[4] = tested on: LXRb:RXRa (NR concentration 270 nM, RXRa partner concentration 90 nM)
Outline: as §1

[5] = tested on: LXRb homodimer (NR concentration 270 nM)
Outline: as §1

[6] = tested on: PPARa:RXRa (NR concentration 270 nM, RXRa partner concentration 90 nM)
Outline: as §1

[7] = tested on: PPARg:RXRa (NR concentration 180 nM, RXRa partner concentration 90 nM)
Outline: as §1

[8] = tested on: PPARg:RXRa 270nM:90nM, anti-RXR (NR concentration 270 nM, RXRa partner concentration 90 nM)
Outline: as §1

[9] = tested on: PPARg:RXRa 30nM:10nM, anti-RXR (NR concentration 30 nM, RXRa partner concentration 10 nM)
Outline: as §1

[10] = tested on: PPARg:RXRa 90nM:30nM, anti-RXR (NR concentration 90 nM, RXRa partner concentration 30 nM)
Outline: as §1

[11] = tested on: PPARg:RXRa DBDmut IVT, anti-RXR (DBD mutation: RXRa K156A/R161A, NR concentration 270 nM, RXRa partner concentration 90 nM)
Outline: as §1

[12] = tested on: PPARg:RXRa IVT, anti-PPARg (NR concentration 270 nM, RXRa partner concentration 90 nM)
Outline: as §1

[13] = tested on: PPARg DBDmut:RXRa IVT, anti-PPARg (DBD mutation: PPARg1 K132A/R137A, NR concentration 270 nM, RXRa partner concentration 90 nM)
Outline: as §1

[14] = tested on: PPARg DBDmut IVT, anti-PPARg (DBD mutation: PPARg1 K132A/R137A, NR concentration 270 nM)
Outline: as §1

[15] = tested on: PPARg homodimer (NR concentration 180 nM)
Outline: as §1

[16] = tested on: PXR:RXRa (NR concentration 270 nM, RXRa partner concentration 90 nM)
Outline: as §1

[17] = tested on: PXR homodimer (NR concentration 270 nM)
Outline: as §1

[18] = tested on: RARa:RXR (NR concentration 270 nM, RXRa partner concentration 90 nM)
Outline: as §1

[19] = tested on: RARa homodimer (NR concentration 270 nM)
Outline: as §1

[20] = tested on: RARb:RXRa (NR concentration 270 nM, RXRa partner concentration 90 nM)
Outline: as §1

Sequence | PBM binding z-score [1] | PBM binding z-score [2] | PBM binding z-score [3] | PBM binding z-score [4] | PBM binding z-score [5] | PBM binding z-score [6] | PBM binding z-score [7] | PBM binding z-score [8] | PBM binding z-score [9] | PBM binding z-score [10] | PBM binding z-score [11] | PBM binding z-score [12] | PBM binding z-score [13] | PBM binding z-score [14] | PBM binding z-score [15] | PBM binding z-score [16] | PBM binding z-score [17] | PBM binding z-score [18] | PBM binding z-score [19] | PBM binding z-score [20]
CAAACTAGGTCAAAGAGGTCAAAGTCCGTGCGTA | 6.71 | 6.33 | 6.39 | 5.91 | 2.23 | 6.17 | 8.55 | 7.69 | 6.36 | 7.64 | 8.36 | 8.45 | 2.17 | 1.31 | 5.02 | 6.37 | 10.5 | 6.42 | 2.57 | 4.77
AGAATGAGGTTACCATAGATCAGGGAAACGCTTG | 1.71 | 6.81 | -0.421 | 3.61 | -0.0924 | 3.14 | 2.41 | 2.09 | 0.706 | 1.29 | 3.38 | 3.18 | 0.359 | 0.63 | 0.136 | 0.897 | 0.179 | 1.54 | 0.172 | 1.79
ACTAGTTGGTCAGCGGAGGTCACACACAATTCGG | 2.84 | 3.44 | 3.05 | 3.15 | 0.932 | 3.52 | 1.91 | 2.26 | 1.3 | 1.68 | 1.63 | 2.75 | 1.36 | 0.469 | 3.06 | 4.99 | 1.8 | 4.46 | 1.6 | 3.59
CAAACTAAGTCAAGAGGTCAAAGTCCGCTTCCCG | 5.6 | 5.87 | 5.56 | 5.06 | 1.95 | 5.52 | 4.19 | 5.54 | 2.73 | 4.86 | 2.44 | 3.45 | 0.624 | 0.834 | 4.63 | 5.85 | 2.97 | 6.57 | 2 | 4.35
